From PubChem BioAssay AID1508600 (Functional Genomics Laboratory (NCATS/FGL), 2020) come the findings set out here.

Hit rate of the full screen: of about 53,000 sequences, about 3,700 (7%) were called active.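 The calls were made as follows: active = gene knockdowns whose robust z-score for IL-1 alpha signal is at least 2 or at most -2, so actives lie on both sides; inactive = the rest.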 This excerpt belongs to a sample that is enriched for actives.

The assay can be described thus: Components of the Cytosolic LPS Sensing Pathway: Gene Identification via Genome-wide siRNA Screen.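 Also: robust z of the log signal after scaling to non-targeting control siRNA wells of the plate.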 Conditions: RAW264.7 macrophages, IL-1a HTRF, actives lie on both sides, screened at 100 nM (by protocol), cells primed 5 h with Pam3CSK4 first. Put shortly: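 Supernatant IL-1a by HTRF from RAW264.7 cells primed with Pam3CSK4 (5 hours) and transfected with LipidA (24 hour) after 48h siRNA knockdown at 100 nM; cell viability checked with CellTiter-Glo.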
In general terms: Time-resolved FRET reads energy transfer from a long-lived donor to a nearby acceptor.
Take GGAGAUCCUCAAGGAGCAGTT against Park7: the z-score is 2.02 (active).
For GGCUUCCAAGCCUAAAGCUTT against H1f3, the z-score is -0.266 (inactive).
Next, GGGACAUUAUGCUUAUGACTT against Srsf7: -0.513 (inactive); CCUCAUCAUAUUCUCCUGATT against Olfr869: -0.848 (inactive).
Take GGCCCUCAUGAUUGCUAUGTT against Nek8: the z-score was -0.722 (inactive).
For GGCAGCUGGAAAGACAAAATT against Snca the value was 1.19 (inactive); for CCAGGAUUACAUCCGGACATT against Srbd1, -0.379 (inactive); for GGCUUAAGGCUAAUGGUCUTT against Fxyd5, -0.778 (inactive).
With CCUACAGAUAGGUAUGUAGTT against Exo1, the z-score is -2.07 (active).
As to GGAAAGACACAGAUAAUAATT against Arvcf, the z-score was -1.28 (inactive).
For the sequence CCUUAUUUGUCCAUAAAAGTT against Pkdrej, the z-score was 2.43 (active).
Next, GCCAACCUCUGUGUGUAUUTT against Olfr1263: 0.799 (inactive).
Turning to GGACCAGUUAAAGUCACCATT against Atp4b, the z-score was -1.81 (inactive).
For GCUUCAUCUUACCUACUCATT against Synb, the z-score was -0.825 (inactive).
CCCAUUGAACAGGAUGUUATT against Coq9: the z-score is -0.292 (inactive).
Next, CCAUUGACACCUUAAAUAUTT against Cnot3: 0.131 (inactive); GGGAAGAGCAUGUUUGCUGTT against Surf4: 0.982 (inactive); GCGGUUCUAAGGAUACCGATT against Txndc17: 2.52 (active).
GCCCAAGGUGAUCAUUAUUTT against Casp1: the z-score is -0.15 (inactive).
For the sequence GGCAGAGAAAUGGGCAAUGTT against Hcar1, the z-score is 2.12 (active).
GGACUUAUGGCAUUAGAAUTT against Nup88: the z-score is -1.17 (inactive).
Regarding CCAACAAAAGCCUAUUCGGTT against Hsh2d, the z-score is -0.169 (inactive).
Regarding GGAUGGUAACCAUCAUAUUTT against Vmn1r54, the z-score was -0.887 (inactive).
Consider GCUCCAAUAGCGUAUAUUATT against Pigt, for which the z-score was -0.75 (inactive).
As for GCUACUAUGUGCCUGUGACTT against Oc90, the z-score is -2.21 (active).
GGGUUUUGAGAUGUAAUGATT against Marchf8: the z-score was 0.0734 (inactive).
Next, GGAAGACACUCCUCUGCUCTT against Oca2: 1.63 (inactive); GCAAGACAAGUUCUACGAUTT against Csad: 1.83 (inactive); GGUGUCACCAUUUCAGUGGTT against Lbp: 0.703 (inactive).
On to GGAGGACGUAUCAUUACAUTT against Twf1, for which the z-score is 1.95 (inactive).
With GGAUGGGUCAAUGUUCUACTT against V1rb6, the z-score was 0.232 (inactive).
Regarding GCAACACACCAUAUCAGGATT against Tas2r135, the z-score was -0.322 (inactive).
On to GGUGGACUUCAUGUAGAUUTT against Eif3m, for which the z-score was -1.07 (inactive).
On to GGGUCCAAAAGAAAAGUGUTT against Zc2hc1c, for which the z-score was 0.784 (inactive).
In the case of GCUGGAGUGUCAGUCAUAUTT against Reg4, the z-score is 3.35 (active).
GGAUCUUGAAGAUAAGAGCTT against 1810009A15Rik: the z-score is -0.599 (inactive).
Consider GGACUCCUUCCACCACAAUTT against Aifm2, for which the z-score was -0.2 (inactive).
In the case of CCUCUCUUUAACAGGUCACTT against 1700034H15Rik, the z-score was 1.35 (inactive).
For the sequence GGUUUUAAAGGCCAUAUUGTT against Msmo1, the z-score was -1.72 (inactive).
As for GGAUCAUGGAUAUACCACCTT against Smarcb1, the z-score is -1.72 (inactive).
For the sequence GCCGUAUCACCCUAAACUATT against Pxylp1, the z-score was 2.05 (active).
As to GGUAUGUUUUAUCUUGACATT against Olfr851, the z-score was 0.269 (inactive).
Consider GGAUAAUUUUGGAAGCAGATT against Rheb, for which the z-score was -0.299 (inactive).
As for CCUGUUUAGCAUCUGGGAGTT against Gpr1, the z-score is 6.24 (active).
GGCCCUUCCAGAAGAUACATT against Speer3: the z-score was -1.1 (inactive).
Regarding GGUGAUGGUCCAGAUUAACTT against Plpbp, the z-score is -0.0895 (inactive).
On to GCCUCGAUCUGAUCUAGAGTT against Dbx2, for which the z-score was 0.291 (inactive).
For the sequence “GGUUUCCAUAUUUGGAUCCTT against Dhx40”, the z-score is 0.0331 (inactive).
Next, CGGUAGCCAUAUUAAUAUCTT against Spink2: 0.417 (inactive); CGAUGAUAAAACGAACAAGTT against Plppr5: 2.78 (active); GGGAAAAUUCCAGAAUCGCTT against Musk: 0.315 (inactive).
For GGAACAAGGAAGUUACAGGTT against Olfr30 the value was -1.06 (inactive).
On to GGUCGUGCGAUCCACAGAUTT against Vangl2, for which the z-score was -0.44 (inactive).
For GGAACUGCUCAUAAAAACATT against Evi2b the value was 0.0355 (inactive).
As to GCUGACCGGCAUUUACCAUTT against Mcm2, the z-score is 2.78 (active).
Next, GCCCUACCAAAAGGAUGAUTT against Cfap300: -2.02 (active).
For the sequence GGCCUUGAUGGUGAAGAUGTT against Vstm4, the z-score was -1.79 (inactive).
For “GGAUGCCUAUCACAAGCAGTT against Pacsin1”, the z-score was -0.478 (inactive).
CGAGUGUUCCUCCAAGUGCTT against Fhl5: the z-score was 0.384 (inactive).
As to GGCAGAAGAAGAGUUCAACTT against Atp6v1e1, the z-score was -1.1 (inactive).
For the sequence GGGCAUUGGGAUCCUCAAUTT against Olfr139, the z-score was -0.734 (inactive).
For the sequence GGAAUUAGAGACUGCGGAATT against Zfp821, the z-score is 0.422 (inactive).
For CCACAUCUGAGACUAUUCATT against Crhr1 the value was 2.46 (active); for GGAAGGACUGUCAAAUGGCTT against Med11, -0.171 (inactive); for “GGUACAAACACGAUCAAGGTT against Aox4”, 0.654 (inactive).
With GGUUAAAAUGCCAUAACAATT against Ksr1, the z-score was -1.26 (inactive).
Take GGAUCUGUCUACUUUUCCUTT against Hikeshi: the z-score is 0.777 (inactive).
On to CGGACGAUUCGUGUCAAUUTT against Ppie, for which the z-score is 0.619 (inactive).
GGGUUAUGAAGAGAAACUUTT against Gatad2b: the z-score was 0.236 (inactive).
For GGUGCUAAGAAAAUCAAAGTT against Ryr2, the z-score is 3.64 (active).
For GCCCUUAAAACAUAACCACTT against Fgf9 the value was 0.615 (inactive); for CGGAUUUUGAAGUACACCGTT against Alg8, 0.207 (inactive).
Next, GGUGAUCAAUCCUCUAAUATT against Eid2: 2.61 (active); GGAGGAAAGAAGUCCUACATT against Rnase2b: -0.835 (inactive).
With GGCCAUCCAGAAUUACAUGTT against Vash2, the z-score is 1.08 (inactive).
As for GGAACUUCCUGUUCAGAAATT against Eci3, the z-score is 0.881 (inactive).
As for GGCAAUUUGGAUACCAGGATT against Zfp24, the z-score was -0.563 (inactive).
For GGAAUUUGUGGAAACAGGATT against Tnfaip3 the value was -0.441 (inactive); for GGCUUCAUUUACUGUAACGTT against Flrt3, -0.12 (inactive).
Consider GGCCCACAAGAAGAACAAGTT against Zfp423, for which the z-score was 1.29 (inactive).
As to GGUUAUGAAACUGAGAAAGTT against Mid2, the z-score was -0.0195 (inactive).
As to GAUAUUCCUGCUCACAGUGTT against Olfr1265, the z-score is -1.04 (inactive).
Take GCCGCUACACAUCAAACCATT against Zc3h3: the z-score is -0.336 (inactive).
As to GGACGAACAGUAUUAUACUTT against Lhx5, the z-score is 2.11 (active).
For CCAAGCUUACACUAGUGUUTT against Cdk6 the value was -0.429 (inactive).
For the sequence GCAAGUCCUCUACCUUCUCTT against Vmn1r210, the z-score is -1.65 (inactive).
For “CCGCUACCAGAUAAACUCGTT against BC053393” the value was 0.984 (inactive); for GGCCUUUCAUGAAAGCUCATT against Ublcp1, -3.07 (active); for GCAAUAAGGGCAUUAUAAATT against Wdhd1, -0.407 (inactive).
Take GGAUCCUAAUGAGGACAUUTT against Jchain: the z-score is 2.75 (active).
Consider GGAAGCUAUGAACAAUACATT against Sulf2, for which the z-score was 0.00856 (inactive).
Consider GGAGCUGAGGAAAAAGAUUTT against Uhrf1, for which the z-score is -0.993 (inactive).
For the sequence GCUCUAGACAUAUGAGGCUTT against Wee2, the z-score was -0.0864 (inactive).
For CCAUUCGAGAUGAGAAGAATT against Gcc1 the value was -0.287 (inactive); for GGAAACCUACCGUUACCUATT against Kcnj5, -0.181 (inactive).
As to GGUCUGUGACGAGAAGCUATT against Rab4a, the z-score was -1.43 (inactive).
With CCAUAGCAGGGAAGAUUUUTT against Kcnd2, the z-score was 3.78 (active).
Regarding GGAUUUUGCUGUUUUGGAATT against Dsc1, the z-score was 0.41 (inactive).
Take GCAGUUUUAACUGGCCAUATT against Nr2f2: the z-score was 1.7 (inactive).
For the sequence CCAACUUCGAUGCUGAGAGTT against Anxa2, the z-score was -1.8 (inactive).
Consider GGCCUUUGGGAAAACAUGGTT against Zcchc14, for which the z-score was -2.16 (active).
On to GCUUAUUCCCAGGAGACCATT against Dmrtc2, for which the z-score is -0.764 (inactive).
Turning to GAAUUACACACAGGCCUGATT against Olfr1048, the z-score was 0.306 (inactive).
On to GGAGAAAAACAUCAUUGAATT against Reck, for which the z-score is -0.102 (inactive).
For the sequence GGUAGAGGAUGCGAUGCUGTT against Msi2, the z-score is 4.61 (active).
Turning to GGCGAGUCUACGUGACACUTT against Arrb1, the z-score is 0.701 (inactive).
Regarding CGUGAAAAAGUUAGCAAGUTT against Tars2, the z-score is 0.198 (inactive).
